Screening results from PubChem BioAssay.
Most compounds without a hit are left out; they make up all but 9.2% or so of the library.
ELG1 genotoxic = qHTS screen for small molecules that induce genotoxicity in human embryonic kidney (HEK293T) cells expressing luciferase-tagged ELG1; HEK293T ELG1-luciferase reporter, luminescence, 16 h; Potency, µM (titrated, usually from 46 µM), inactives show at the highest dose activity change, positive = activation, usual class: activators; hit rate 1.3% among 330,000; AID 504466, 2011; note: % of control where 0% means no effect; nearly all actives have a fitted effect of over 60% in size
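Cells (2,000/well) expressing the ELG1-luciferase fusion are dosed by pin tool and kept 16 hr at 37 °C, 5% CO2. Signal comes from ONE-Glo luciferase reagent after 30 min at room temperature.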
SMN2 splice up = qHTS Assay for Enhancers of SMN2 Splice Variant Expression | HEK293 SMN2-luciferase splicing reporter, luminescence, 30-36 h | Potency, µM (series often up to 46.1 µM), inactives show at the highest dose activity change, positive = activation, hits mostly activators | hit rate 2.8% among 210,000 | AID 1458, 2008; note: % of control where 0% means no effect; nearly all actives have a fitted effect of over 55% in size
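HEK293 cells carry an SMN2 minigene-luciferase reporter in which exon 7 inclusion puts luciferase in frame. Cells were seeded at 2000 cells/well, attached for 10-12 hours, then exposed to compounds for 30-36 hours at 37C before ONE-Glo luminescence.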
NPC1 promoter act = qHTS Assay for NPC1 Promoter Activators; Potency, µM (highest dose often 9.22 µM), for the others: top-dose activation, usual class: activators; hit rate 2.4% among 320,000; Huh7 NPC1 promoter luciferase reporter, 24 h; AID 485313, 2010; note: % of control where 0% means no effect; nearly all actives have a fitted effect of over 60% in size
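In 1536-well qHTS, Huh7 cells harboring an NPC1 promoter–luciferase construct received compound for 24 h; activation was quantified by luminescence following luciferase reagent addition.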
FLuc counter = qHTS profiling assay for firefly luciferase inhibitor/activator using purifed enzyme and Km concentrations of substrates (counterscreen for miR-21 project). Luciferin 4-monooxygenase (Photinus pyralis), P08659. purified FLuc, Km substrates, luminescence inhibition. Potency, µM (titrated, usually from 57.5 µM), inactives show at the highest dose activity change, negative = inhibition, hits mostly inhibitors. hit rate 6.9% among 360,000;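 note: plate controls were vehicle for no effect and reference inhibitor for full effect; nearly all actives have a fitted effect of over 55% in size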
Target sequence (P08659 whole entry, looked up): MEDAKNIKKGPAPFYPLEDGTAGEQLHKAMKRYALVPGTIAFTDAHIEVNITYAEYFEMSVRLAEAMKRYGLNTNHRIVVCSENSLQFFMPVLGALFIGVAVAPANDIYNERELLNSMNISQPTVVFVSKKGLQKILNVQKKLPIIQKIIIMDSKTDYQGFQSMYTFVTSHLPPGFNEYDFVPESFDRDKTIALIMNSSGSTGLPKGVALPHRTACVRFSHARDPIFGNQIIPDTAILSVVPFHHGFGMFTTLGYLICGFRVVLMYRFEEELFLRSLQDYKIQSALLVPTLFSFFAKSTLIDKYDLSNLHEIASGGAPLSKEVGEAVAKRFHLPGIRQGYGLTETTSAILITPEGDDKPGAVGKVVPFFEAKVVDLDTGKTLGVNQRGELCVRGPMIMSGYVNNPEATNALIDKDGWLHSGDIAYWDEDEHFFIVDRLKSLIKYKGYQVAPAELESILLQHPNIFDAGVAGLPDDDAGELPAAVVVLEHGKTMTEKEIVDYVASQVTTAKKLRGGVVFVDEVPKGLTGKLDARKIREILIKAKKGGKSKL
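Biochemical qHTS of compounds, final roughly 60 µM downward over six points, against 10 nM purified firefly luciferase using Km concentrations of substrates (10 uM D-luciferin, 10 uM ATP) in Tris acetate pH 7.5 buffer; luminescence output.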
Rab9 prom act = qHTS Assay for Rab9 Promoter Activators | AID 485297, 2010 | Huh7 Rab9 promoter-luciferase reporter, luminescence, 24 h | Potency, µM (top dose mostly 9.22 µM), for the others: top-dose activation, negative = inhibition, hits mostly activators | hit rate 2.8% among 320,000; note: % of control where 0% means no effect; nearly all actives have a fitted effect of over 60% in size
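Steps: seed 1500 Huh7 Rab9-luc cells per well, rest 2 h at 37 °C; add compound in DMSO; incubate 24 h; add luciferase reagent, 10 min ambient; read luminescence.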
ELG1 repair inh = qHTS screen for small molecules that inhibit ELG1-dependent DNA repair in human embryonic kidney (HEK293T) cells expressing luciferase-tagged ELG1. HEK293T ELG1-luciferase reporter, luminescence, 16 h; DNA damage induced by 5-fluorouridine. Potency, µM (titrated, usually from 46.1 µM), for inactives: at the top dose activity change, negative = inhibition, hits mostly inhibitors. hit rate 2.3% among 330,000; note: % is set by controls: 0 for no effect and ±100 for the full control effect; nearly all actives have a fitted effect of over 55% in size
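Cells (2,000 per well) received 5-fluorouridine plus test compound or DMSO and were incubated 16 hr at 37 °C, 5% CO2. Luciferase activity was read by luminescence 30 min after ONE-Glo addition; signal suppression marked inhibition of damage-induced ELG1 function.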
Numbers without * were called inactive; ? = inconclusive; nt = no result shown. Calls come from the whole dose curve; as a rule, active = well fitted curve in the direction sought with a large enough effect; inconclusive = small, poorly fitted or top-dose-only effect, or another doubt; inactive = no such curve, though single readings can be large; an effect the other way counts as inactive or inconclusive. Potency is the fitted concentration of half-maximal effect.

SMILES | ELG1 genotoxic | SMN2 splice up | NPC1 promoter act | FLuc counter | Rab9 prom act | ELG1 repair inh
COc1cccc(-c2nc(COc3ccc(Cl)cc3Cl)no2)c1 | 7.0% | nt | 1.2% | 15.1µM* | 0.4% | 7.0%
Cc1nc(NC(=O)CC(C)C)sc1-c1csc(Nc2ccc(Cl)cc2)n1 | -4.7% | -49.4% | -1.6% | ? | -7.6% | 23.1µM*
COc1ccc(NC(=O)Nc2nnc(N(CC(C)C)CC(C)C)s2)c(OC)c1 | nt | nt | nt | 3.8% | nt | nt
Cc1cc(OCC(=O)Nc2cccc(S(=O)(=O)N3CCCCC3)c2)ccc1Cl | 0.2% | nt | -2.4% | 6.75µM* | -1.6% | -13.1%
CCOc1ccc(NC(=O)NC2CCCCCCC2)cc1 | 10.3µM* | nt | 1.78µM* | 5.36µM* | 3.55µM* | ?
Cc1nc2ccc(C(=O)OCc3nnc(-c4ccccc4)o3)cc2nc1C | -1.0% | nt | -1.8% | -14.7% | 1.2% | 2.8%
C=CCn1c(COc2ccccc2)nnc1SCC(=O)N/N=C/c1ccc(C)cc1 | 2.7% | 17.6% | -7.3% | 12µM* | -0.4% | 0.1%
COCC1C2CC[C@H]3C(OCc4ccc(F)cc4C(F)(F)F)OC[C@]4(C)[C@H]3C2=C(CN4C(=O)OC(C)(C)C)[C@H](C)C1COC (stereo not given in full) | nt | -4.0% | nt | nt | nt | nt
CC1(C)Cc2nc3sc4c(NCCO)ncnc4c3cc2CS1 | 1.5% | nt | 21.5% | 19µM* | ? | -1.1%
COc1cc(C)ccc1OCCOc1c(Cl)cc(Cl)cc1Cl | -0.3% | nt | -1.5% | ? | 7.9% | 13.8%
COc1ccc(-c2nc(-c3cccs3)c(-c3cccs3)[nH]2)cc1O | -14.6% | 27.4% | 1.2% | 16.9µM* | -2.4% | ?
S=c1[nH]nc(C2CCCCC2)n1/N=C/c1cccs1 | 0.8% | -4.2% | -1.8% | 1.0% | -0.5% | -1.6%
CCCCc1nnc(NC(=O)c2oc3ccc(OC)cc3c2C)s1 | 8.7% | nt | 21.1% | -25.0% | 16.2% | ?
Cc1ccc(S(=O)(=O)N2CCCCC2)cc1NC(=O)CSc1ncccn1 | 2.3% | nt | 1.1% | 3.8% | -3.7% | 1.3%
COC(=O)[C@H]1C[C@@H]1[C@H](NS(=O)(=O)c1ccc(-c2ccccc2)cc1)c1ccccc1 | nt | -70.8% | nt | nt | nt | nt
Cc1[nH]c(=O)[nH]c(=O)c1S(=O)(=O)N1CCN(c2ccccc2Cl)CC1 | nt | nt | nt | -18.2% | nt | nt
Nc1cc([N+](=O)[O-])ccc1C(=O)O | nt | -5.5% | nt | nt | nt | nt
COc1ccc(C2=C(C=Nc3c(C)n(C)n(-c4ccccc4)c3=O)C(c3ccccc3C)c3ccccc3O2)cc1OC (stereo not given) | -8.7% | -14.0% | -2.5% | -1.3% | -10.9% | 2.91µM*
CN1C(N)=NC(=O)/C1=C/c1ccccc1F | 2.1% | 11.6% | -2.9% | -0.9% | -4.0% | -9.4%
O=c1c(-c2ccc(O)cc2)coc2c(C3OC(CO)C(O)C(O)C3O)c(O)ccc12 (stereo not given) | nt | -0.5% | nt | nt | nt | nt
COc1cc(/C=N\NS(=O)(=O)c2ccccc2)cc(OC)c1OC | 1.9% | nt | -2.7% | 3.9% | 3.3% | 8.5%
O=C(Nc1ccc2ncccc2c1)c1ccccc1 | 1.6% | nt | -3.4% | -4.6% | 2.4% | -3.7%
CC(=O)OCC(OC(C)=O)C(OC(C)=O)C(OC(C)=O)C(=O)Nc1ccccc1 (stereo not given) | -0.6% | 5.8% | 0.3% | -14.4% | -2.6% | -2.0%
CCOc1ccc(C(=O)Nc2cccc(C)n2)cc1 | ? | 5.01µM* | 2µM* | 2.39µM* | 1µM* | ?
